Hits are enriched below; roughly 18% of the tested compounds scored in any of these assays.
IL1B secr inh: qHTS for Inhibitors of Inflammasome Signaling: IL-1-beta AlphaLISA Primary Screen | THP-1 LPS/ATP IL-1B secretion, AlphaLISA, 16 h; hits give low values | activity change, % at 57.5 µM | 360,000 tested, 4.7% active; in the data active = activity change below about -50%; inconclusive = mostly about -30% to -49%
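THP-1 cells pretreated 1 hr with compounds (up to 57.5 uM final), then stimulated with LPS (250 ng/mL final) plus ATP (1.25 mM final); secreted IL-1B measured by AlphaLISA after 16 hr, decreased signal indicating inhibition.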
LDHA inh: qHTS assay for inhibitors of human lactate dehydrogenase | activity change, % (values are at about 110 or 230 µM) | 480,000 tested, 0.15% active | purified LDHA, NADH/diaphorase-resazurin fluorescence; hits give low values | AID 1347041, 2019 | L-lactate dehydrogenase A chain (Homo sapiens), P00338; in the data active = activity change below about -30%; inconclusive = mostly about -25% to -30%;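 note: plate controls were DMSO wells for no effect and wells without enzyme for full effect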
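Enzyme activity of human lactate dehydrogenase 5 (2 nM; 0.06 mM NADH, 0.2 mM pyruvate, 5 min, RT) is measured via a resazurin/diaphorase fluorescence readout of residual NADH.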
RORgamma inh: qHTS for inhibitors of ROR gamma transcriptional activity. 310,000 tested, 5.4% active. Nuclear receptor ROR-gamma (Mus musculus), P51450. Drosophila S2 Gal4-RORgamma UAS-luciferase reporter, 20 h. Potency, µM (top dose mostly 53.6 µM), for the others: at the top dose activity change, negative = inhibition, actives largely listed as inhibitors; note: potency is the fitted concentration of half-maximal effect; nearly all actives have a fitted effect of over 60% in size
Target sequence (P51450 whole entry, looked up, the tested form may be a part): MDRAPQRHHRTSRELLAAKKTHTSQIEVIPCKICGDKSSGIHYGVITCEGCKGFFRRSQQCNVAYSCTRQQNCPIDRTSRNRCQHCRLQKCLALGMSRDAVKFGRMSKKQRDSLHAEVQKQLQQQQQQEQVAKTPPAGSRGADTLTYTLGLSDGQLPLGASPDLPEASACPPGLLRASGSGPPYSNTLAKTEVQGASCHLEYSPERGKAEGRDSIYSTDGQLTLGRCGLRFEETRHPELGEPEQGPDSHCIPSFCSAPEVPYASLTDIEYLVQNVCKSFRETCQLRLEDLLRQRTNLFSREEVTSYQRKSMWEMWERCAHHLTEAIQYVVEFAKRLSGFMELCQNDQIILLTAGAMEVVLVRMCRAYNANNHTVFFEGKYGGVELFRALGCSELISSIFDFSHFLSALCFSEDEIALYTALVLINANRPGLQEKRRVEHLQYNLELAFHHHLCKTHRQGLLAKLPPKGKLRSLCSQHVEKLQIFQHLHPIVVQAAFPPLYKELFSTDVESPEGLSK
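Drosophila S2 cells stably expressing Gal4-DBD/mouse RORγ fusion under metallothionein promoter plus UAS-luciferase; compound 1 h, then 700 uM CuSO4 induction for 20 h at ambient temperature; inhibition read as reduced luminescence.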
Gal4-VP16 FLuc: VP16 counterscreen qHTS for inhibitors of ROR gamma transcriptional activity; Drosophila S2 Gal4-VP16 UAS-luciferase, luminescence, 20 h; Potency, µM (top dose mostly 53.6 µM), inactives show at the highest dose activity, negative = inhibition, hits mostly inhibitors; 310,000 tested, 3.5% active; AID 2546, 2010;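 note: Gal4-VP16 expression switched on by copper sulfate through the metallothionein promoter; potency is the fitted concentration of half-maximal effect; nearly all actives have a fitted effect of over 50% in size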
TDP1 cell noCPT: qHTS for Inhibitors of human tyrosyl-DNA phosphodiesterase 1 (TDP1): qHTS in cells in absence of CPT; AID 686978, 2013; Potency, µM (highest dose often 46.2 µM), inactives show top-dose activity change, negative = growth inhibition, usual class: inhibitors; 420,000 tested, 15% active; DT40 Tdp1-/- hTDP1 cells, no CPT, ATP luminescence, 48 h; note: potency is the fitted concentration of half-maximal effect; nearly all actives have a fitted effect of over 55% in size
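Compound effects on proliferation are scored in DT40 Tdp1-/-;hTDP1 cells in the absence of CPT. ATP levels (CellTiter-Glo luminescence) are recorded after a ≥48 hr, 37 °C incubation.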
DT40 TDP1 CPT: qHTS for Inhibitors of human tyrosyl-DNA phosphodiesterase 1 (TDP1): qHTS in cells in presence of CPT. chicken DT40 Tdp1-/-;hTDP1 cells + 20 nM CPT, ATP luminescence, 48 h. Potency, µM (top dose mostly 46.2 µM), for inactives: at the top dose activity change, negative = growth inhibition, usual class: inhibitors. 420,000 tested, 12% active; note: potency is the fitted concentration of half-maximal effect; nearly all actives have a fitted effect of over 55% in size
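Cell growth measured by CellTiter-Glo luminescence after a minimum 48 h, 37 C compound exposure with 20 nM CPT in Tdp1-knockout DT40 cells stably expressing hTDP1, seeded 400/well; qHTS titration format.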
Starred values were filed as active, the others as inactive; i = inactive; u = inconclusive; x = no result shown. Unless noted, calls come from the whole dose curve; as a rule, active = well fitted curve in the direction sought with a large enough effect; inconclusive = small, poorly fitted or top-dose-only effect, or another doubt; inactive = no such curve, though single readings can be large; an effect the other way counts as inactive or inconclusive. Unless noted, % is set by controls: 0 for no effect and ±100 for the full control effect.

SMILES | IL1B secr inh | LDHA inh | RORgamma inh | Gal4-VP16 FLuc | TDP1 cell noCPT | DT40 TDP1 CPT
O=C(CCNC(=O)c1ccc([N+](=O)[O-])cc1)Nc1cc(C(F)(F)F)ccc1N1CCOCC1 | -23 | -2 | x | x | u | u
Cc1nc2ccccc2c(=O)n1CCCO | -12 | 0 | 7% | 5% | -5% | -18%
Cc1ccccc1C(=O)N1CCC(C(=O)Nc2ccc(S(=O)(=O)N3CCCCC3)cc2)CC1 | i | -5 | u | u | 12µM* | 16µM*
COCCCNC(=O)Nc1ccc(F)cc1F | 23 | -8 | -24% | 5% | -10% | 2%
COc1ccc(CCC(=O)NCc2nc3cccnc3n2Cc2ccc(C)cc2)cc1 | x | -5 | x | x | 23µM* | u
CCN(CCC(F)(F)F)C(=O)NCc1cccc2cccnc12 | x | 2 | x | x | x | x
Nc1ccc(N(c2ccccc2)c2ccc(N)cc2)cc1 | 17 | 5 | 31% | -13% | 13µM* | 16µM*
CCCCCOc1ccc(C(=O)Nc2cccc3cccnc23)cc1 | x | 1 | x | x | x | x
CC1CCCCN1Cc1nc2c(c(=O)n(C)c(=O)n2C)n1CC(N)=O (stereo not drawn) | x | -15 | x | x | x | x
Cc1ccccc1-c1noc(-c2ccc(N3CCN(C)CC3)c([N+](=O)[O-])c2)n1 | x | -11 | x | x | 13µM* | 16µM*
COc1ccc(C2C(C(=O)c3ccccc3)N3c4ccccc4C=CC3C2[N+](=O)[O-])cc1 (stereo not drawn) | -21 | -2 | u | -24% | 10µM* | 7.3µM*
COC(=O)c1sc(NC(=S)NC(=O)c2ccccc2Cl)nc1C | 4 | -2 | 6% | -37% | u | -2%
NC(=O)c1nsnc1-c1ccccc1O | 13 | 1 | 22µM* | 11% | -14% | -5%
Cc1nc2cc(F)ccc2cc1C(=O)N(Cc1cccnc1)C1CC1 | x | -13 | x | x | x | x
CC(=O)c1ccc(Nc2cc(C)nc3ccccc23)cc1 | 7 | -6 | 2% | -4% | 13µM* | 12µM*
Cn1nc(C(=O)Nc2cc(Cl)ccc2N2CCCCC2)c2ccccc2c1=O | x | -1 | x | x | x | x
Cc1cc2nc(SCC(=O)Nc3nonc3C)c3c(c2cc1C)CCCC3 | 19 | 0 | -12% | 0% | -14% | -11%
COc1ccc(NC(=S)NC2CCCC2)c(OC)c1 | -7 | -3 | 6.3µM* | u | 1% | 4%
O=C(c1ccco1)N1CCN(/C=C/C(=O)C(F)(F)F)CC1 | x | 7 | x | x | x | x
CN1CCOC(CNC(=O)Cc2cccc(F)c2)C1 (stereo not drawn) | x | 0 | x | x | x | x
CC(C)C(=O)NC(=S)Nc1sc2c(c1C(N)=O)CCCC2 | -6 | -8 | 27% | 10% | u | u
CN(C)CCn1cc(C(=O)c2cc(F)ccc2O)cc1-c1nc2ccccc2c(=O)[nH]1 | x | 0 | x | x | x | x
CC(=O)c1c(C(C)=O)c(C)n(-c2nc(-c3ccc(C)c(C)c3)c(C)s2)c1C | -67* | 1 | u | u | 23µM* | 18µM*
Cn1c(=O)c2c(SCC(=O)N3CCN(c4ccccc4)CC3)nc(C3CC3)nc2n(C)c1=O | 0 | -6 | 6% | 0% | 7.3µM* | 13µM*
CCN(Cc1ccc(OC)c(COC)c1)CC1CCCN(CCc2cccc(F)c2)C1 (stereo not drawn) | u | 2 | 2% | -3% | u | u
SMILES | IL1B secr inh | LDHA inh | RORgamma inh | Gal4-VP16 FLuc | TDP1 cell noCPT | DT40 TDP1 CPT
COc1cccc(C2CC(c3cccs3)=NN2C(=O)c2ccco2)c1O (stereo not drawn) | 13 | -3 | 5.6µM* | -3% | -11% | -1%
CCC1c2ccsc2CCN1C(=O)/C=C/c1ccccc1C (stereo not drawn) | x | 2 | x | x | x | x
CCOC(=O)CSCC(=O)N1N=C(c2cccs2)CC1c1ccc(F)cc1 (stereo not drawn) | 0 | -4 | -17% | -2% | u | 15µM*
O=C(NCCn1cc(SCc2ccccc2F)c2ccccc21)c1c(F)cccc1F | u | -6 | u | u | 23µM* | u
CCOc1ccc(CCNC(=O)c2ccc3c(c2)N(Cc2cccc(Cl)c2)C(=O)c2ccccc2S3(=O)=O)cc1OCC | x | 6 | x | x | u | u
COc1ccc(C(=O)Nc2c(N3CCCC3)c3ccccc3oc2=O)cc1OC | x | -8 | x | x | x | x
CC(CCc1ccccc1)NC(=O)CC1CCCC1 (stereo not drawn) | x | -3 | x | x | x | x
Cc1ccc(/C=C\c2nccc3c2[nH]c2ccccc23)cc1 | -26 | -8 | 0.63µM* | 3.2µM* | u | u
Cn1c(=O)oc2cc(S(=O)(=O)Nc3cccc(F)c3)ccc21 | 3 | -13 | u | -4% | -1% | -13%
CCCn1cc(S(=O)(=O)c2ccc(CC)cc2)c(=O)c2cc(F)c(N3CCN(C)CC3)cc21 | x | -2 | x | x | 26µM* | 16µM*
CCc1c(C)sc(NC(=O)CSc2nc3c(c(C(F)(F)F)n2)CCc2ccccc2-3)c1C#N | 20 | -14 | u | -2% | u | 21µM*
Cc1[nH]ccc2cc3nc4ccccc4c3cc12 | -58* | -1 | x | x | 3.7µM* | 5.2µM*
CC(C)(C)c1ccc2c(c1)OCCOCCOCCO2 | x | -19 | x | x | x | x
CC1=NNC(=O)/C1=C\c1cn(-c2ccccc2)nc1-c1ccc(Cl)cc1 | -119* | 0 | 5µM* | 3.2µM* | 5.2µM* | 5.2µM*
Cc1ccc(CNC(=O)CC2C=CCC2)cn1 (stereo not drawn) | x | 5 | x | x | x | x
COC(=O)c1ccc(Cn2c(C)c(C(=O)NCc3ccc(Cl)c(Cl)c3)sc2=O)o1 | -2 | -2 | x | x | 21µM* | u
CC12CCC(=O)C=C1CCC1C2CCC2(C)C1CC1C3C(=O)N(Cc4ccccc4)C(=O)C3CC(=O)C12 (stereo not drawn) | -13 | -2 | x | x | 26µM* | 23µM*
CCOc1ccccc1N=Nc1c(C)[nH]n(C(N)=S)c1=O | 12 | -5 | 0.45µM* | 1.3µM* | 15µM* | u
CCn1c2ccccc2c2nnc(SCc3ccccc3)nc21 | 24 | 1 | u | u | u | u
